Exocytosis inh – blocks lytic granule exocytosis. TALL-104 LAMP-1 surface exposure, flow cytometry; cells stimulated with thapsigargin and PMA. inhibition, % at 10 µM. AID 651702. 360,000 compounds, 0.66% hits;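 active = inhibition above about 55%, limit read from the data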
VLA-4 inh – inhibition in a human VLA-4 binding assay; 330,000 compounds, 0.2% hits; inhibition, % (about 7 µM as worked out from the volumes in the protocol); AID 2557; VLA-4 expressing cells, ligand binding flow cytometry; P13612; in the data active = inhibition above about 50%
Target sequence (P13612 whole entry, looked up): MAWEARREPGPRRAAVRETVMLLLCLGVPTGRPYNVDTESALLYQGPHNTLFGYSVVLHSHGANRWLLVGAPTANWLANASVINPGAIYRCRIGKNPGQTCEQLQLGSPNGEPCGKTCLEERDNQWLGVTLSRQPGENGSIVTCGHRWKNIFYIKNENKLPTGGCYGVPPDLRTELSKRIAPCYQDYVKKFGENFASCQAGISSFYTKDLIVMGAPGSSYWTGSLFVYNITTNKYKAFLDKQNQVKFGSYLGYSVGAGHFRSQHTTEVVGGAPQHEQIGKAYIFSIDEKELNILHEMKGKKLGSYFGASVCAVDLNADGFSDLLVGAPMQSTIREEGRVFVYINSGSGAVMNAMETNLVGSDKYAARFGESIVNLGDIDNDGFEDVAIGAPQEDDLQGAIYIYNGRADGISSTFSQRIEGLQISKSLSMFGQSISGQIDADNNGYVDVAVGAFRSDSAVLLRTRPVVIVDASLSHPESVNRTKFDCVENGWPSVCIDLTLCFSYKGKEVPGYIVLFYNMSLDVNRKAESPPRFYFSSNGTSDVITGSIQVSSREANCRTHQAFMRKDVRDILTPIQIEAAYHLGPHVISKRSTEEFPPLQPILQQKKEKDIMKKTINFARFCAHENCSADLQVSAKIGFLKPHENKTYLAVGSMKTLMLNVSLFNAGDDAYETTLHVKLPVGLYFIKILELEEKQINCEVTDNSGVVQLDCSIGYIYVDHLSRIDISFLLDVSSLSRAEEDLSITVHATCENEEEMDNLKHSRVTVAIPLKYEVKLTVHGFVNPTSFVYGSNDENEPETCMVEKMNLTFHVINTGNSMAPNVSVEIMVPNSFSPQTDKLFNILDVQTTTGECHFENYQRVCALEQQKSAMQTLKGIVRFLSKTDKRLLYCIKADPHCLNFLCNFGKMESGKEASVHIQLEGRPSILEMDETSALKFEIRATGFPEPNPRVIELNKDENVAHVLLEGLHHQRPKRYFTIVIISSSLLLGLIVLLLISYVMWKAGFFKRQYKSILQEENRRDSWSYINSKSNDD
ABCB6 inh 2 – inhibitors of human ABC transporter ABCB6 | AID 602162 | Q9NP58 | fluorescence ratio to DMSO, % at 10 µM | K562-ABCB6 porphyrin accumulation, flow cytometry, 1 h; stronger effect = lower value | 360,000 compounds, 0.19% hits;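 active = fluorescence ratio to DMSO below 75%, the collection mean minus 3 SD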;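 also: signal is porphyrin accumulated inside mitochondria; 100% equals median channel fluorescence of DMSO control wells; lower ratio means ABCB6 inhibition with less porphyrin fluorescence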
CaV13 ICDI inh – Primary screen for inhibitors of IQ motif and Ca2+-dependent inactivation inhibitor domain binding in CACNA1D, Förster resonance energy transfer in living cells, …. HEK cells, CFP/YFP FRET ICDI-IQ, plate reader, 10 min; percent FRET-ratio fall versus neutral wells. inhibition, % at 12.3 µM. 340,000 compounds, 0.098% hits. AID 743397;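 active = mean replicate inhibition of at least 30% and at least 1% of replicates passing that level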;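 also: 0% = median of the neutral control wells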
VLA-4 allo CP – confirmation of allosteric modulators of human VLA-4 integrin; shares compounds with VLA-4 inh; U937 cells, HUTS-21 LIBS mAb binding, flow cytometry; LDV ligand present at threefold Kd; inhibition, % at 6.7 µM; 1,300 compounds, 2% hits; AID 2813; in the data active = inhibition above about 40%;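 also: 0% = ligand without compound and 100% = no ligand background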
Active calls of the source: *. In the library only some 1.1% were active in any assay of this set; here they are far more common.

Results for CNC(=O)C[C@H]1C(=O)N(c2ccc(OC)cc2)C[C@@H]1CSC ?
Exocytosis inh: 2; ABCB6 inh 2: 99; CaV13 ICDI inh: -4

How did CCC(=O)Nc1ccc2c(c1)ncn2-c1ccccc1 do in these assays?
Exocytosis inh: -8; VLA-4 inh: 53*; ABCB6 inh 2: 99; CaV13 ICDI inh: -3; VLA-4 allo CP: -4

Results for CCCCc1c(-c2ccccc2OC)ncn1C(C)c1ccccc1 (stereo not given) ?
CaV13 ICDI inh: -7

What do the screens show for `Cc1cccc(OCC(=O)NNc2c3ccccc3nc3ccccc23)c1`?
Exocytosis inh: 3; VLA-4 inh: 6; ABCB6 inh 2: 96; CaV13 ICDI inh: -6

Results for O=C(COC(=O)c1ccccc1Br)Nc1ccc(F)cc1 ?
Exocytosis inh: 1; VLA-4 inh: 11; ABCB6 inh 2: 100; CaV13 ICDI inh: -5; VLA-4 allo CP: 5

How did O=C(CNC(=O)c1ccco1)OCC(=O)c1ccc(Br)cc1 do in these assays?
Exocytosis inh: -12; VLA-4 inh: 8; ABCB6 inh 2: 99; CaV13 ICDI inh: -3

How did Cc1cccc([C@@H]2[C@@H]3C(=O)N(Cc4ccccc4)C(=O)[C@@H]3[C@]3(Cc4ccc(Cl)cc4)C(=O)N(c4cccc(Br)c4)C(=O)N23)c1 do in these assays?
Exocytosis inh: 1; VLA-4 inh: -2; ABCB6 inh 2: 103; CaV13 ICDI inh: -11

What do the screens show for `CCN(C(=O)C(=O)c1c[nH]c2ccccc12)c1ccccc1`?
Exocytosis inh: -2; VLA-4 inh: 15; ABCB6 inh 2: 108; CaV13 ICDI inh: -3

What do the screens show for `COC(=O)[C@]12C[C@H](CC(=O)N3CCCC3)C(=O)N(Cc3ccccc3)C1=C[C@H](C(C)(C)C)O[C@@H]2C`?
CaV13 ICDI inh: -9

What do the screens show for `O=C(CC1CCCC1)N[C@@H](Cc1cccnc1)C(=O)N1CCC[C@H]1C(=O)NC1CCCC1`?
CaV13 ICDI inh: -3

Results for Cc1ccc(NC(=O)CSc2nn(-c3ccccc3)c(=S)s2)cc1S(=O)(=O)N(C)C ?
Exocytosis inh: 5; VLA-4 inh: 46; ABCB6 inh 2: 94; CaV13 ICDI inh: -4; VLA-4 allo CP: 4

What do the screens show for `O=C1CCCc2ccccc2N1Cc1ccc(F)cc1`?
Exocytosis inh: 3; VLA-4 inh: 52*; ABCB6 inh 2: 101; CaV13 ICDI inh: 3; VLA-4 allo CP: 1

Results for CC(=O)c1cccc(NC(=S)NC(=O)c2ccc(C)cc2)c1 ?
Exocytosis inh: -6; VLA-4 inh: -5; ABCB6 inh 2: 98; CaV13 ICDI inh: -7

What do the screens show for `CNS(=O)(=O)c1ccc(NC(=O)c2ccccn2)cc1`?
Exocytosis inh: 16; VLA-4 inh: 13; ABCB6 inh 2: 104; CaV13 ICDI inh: -4

How did O=C(COC(=O)CNC(=O)c1ccccc1)Nc1cccc(Br)c1 do in these assays?
Exocytosis inh: 0; VLA-4 inh: 2; ABCB6 inh 2: 91; CaV13 ICDI inh: -4

Results for COCCNC(=O)c1ccc(N2CC3CC(C2)c2cccc(=O)n2C3)c(NC(=O)c2c(F)cccc2F)c1 (stereo not given) ?
Exocytosis inh: -3; VLA-4 inh: -6; ABCB6 inh 2: 112; CaV13 ICDI inh: -15

Results for Cc1cc(C)nc(NS(=O)(=O)c2ccc(N)cc2)n1 ?
Exocytosis inh: -2; VLA-4 inh: 16; ABCB6 inh 2: 105; CaV13 ICDI inh: -5; VLA-4 allo CP: 0

How did Cc1ccc(C(=O)NC(=S)Nc2ccc(NC(=O)c3cccc(Cl)c3)cc2)cc1 do in these assays?
Exocytosis inh: 1; VLA-4 inh: 47; ABCB6 inh 2: 96; CaV13 ICDI inh: -19; VLA-4 allo CP: 8

Results for CC(=O)OC[C@]12CC[C@H]3[C@@](C)(CC[C@H]4C(C)(C)CCC[C@]34C)[C@@H]1C[C@H](C1=CC(=O)O[C@H]1OC(C)=O)O2 ?
VLA-4 inh: 6

How did Nc1ncnc2c1ncn2[C@@H]1O[C@H](CNCC(O)CO)[C@@H](O)[C@H]1O (stereo not given in full) do in these assays?
Exocytosis inh: 1; ABCB6 inh 2: 103; CaV13 ICDI inh: -6

What do the screens show for `Cc1ccc(S(=O)(=O)N2CCOCC2)cc1NC(=O)COC(=O)c1ccccc1OCc1c(C)noc1C`?
Exocytosis inh: -4; VLA-4 inh: 40; ABCB6 inh 2: 93; CaV13 ICDI inh: -5; VLA-4 allo CP: -14

Results for COc1ccc([C@@]2(O)c3c(ccc(CC=C(C)C)c3O)NC(=O)[C@@H]2OC)cc1 ?
Exocytosis inh: 8; VLA-4 inh: 0; ABCB6 inh 2: 101; VLA-4 allo CP: -10

How did CC(=O)c1ccc(NC(=O)COC(=O)c2ccc(F)cc2F)cc1 do in these assays?
Exocytosis inh: 0; VLA-4 inh: 11; ABCB6 inh 2: 97; CaV13 ICDI inh: -5; VLA-4 allo CP: -2

Results for CC(C)C[C@@H](CN1CCCC1CN1C(=S)NC[C@@H]1Cc1ccc(O)cc1)N1C[C@H](Cc2ccccc2)N(CC2CCCCCC2)C1=S (stereo not given in full) ?
Exocytosis inh: 14; ABCB6 inh 2: 97; CaV13 ICDI inh: -8

How did Cn1c(NC(=O)c2ccc(C(C)(C)C)cc2)cc(=O)n(C)c1=O do in these assays?
Exocytosis inh: -1; VLA-4 inh: 53*; ABCB6 inh 2: 94; CaV13 ICDI inh: -6; VLA-4 allo CP: 4

What do the screens show for `O=C(COC(=O)c1ccccc1Br)NCCc1ccc(F)cc1`?
Exocytosis inh: -1; VLA-4 inh: 1; ABCB6 inh 2: 95; CaV13 ICDI inh: -4

How did COC(=O)Nc1ccc(S(=O)(=O)N2CCCc3ccccc32)cc1 do in these assays?
Exocytosis inh: 2; VLA-4 inh: 79*; ABCB6 inh 2: 101; CaV13 ICDI inh: -5; VLA-4 allo CP: 1

What do the screens show for `COc1cc2c(c(OC)c1OC)[C@@]1(c3ccccc3)CCCC[C@H]1[C@@H]2NC(=O)C(F)(F)F`?
CaV13 ICDI inh: -2

How did COc1ccc(-c2sc3ccc(OC)cc3c2-c2ccc(OCCN3CCOCC3)cc2)cc1 do in these assays?
Exocytosis inh: 5; ABCB6 inh 2: 104; VLA-4 allo CP: 1

How did COc1ccc(CCNC(=O)COc2cccc(-n3cnnn3)c2)cc1 do in these assays?
Exocytosis inh: 4; ABCB6 inh 2: 94; CaV13 ICDI inh: -4

What do the screens show for `O=C(Nc1ccc(Cl)c(Cl)c1)OCc1cnc(Cl)s1`?
Exocytosis inh: 3; VLA-4 inh: 2; ABCB6 inh 2: 97; CaV13 ICDI inh: -2; VLA-4 allo CP: 10

Results for CN1C(C(=O)NCC2CC2)CC2Cn3c(nc4cc(Cl)c(Cl)cc43)C21 (stereo not given) ?
Exocytosis inh: -8; VLA-4 inh: 13; ABCB6 inh 2: 97; CaV13 ICDI inh: -5

What do the screens show for `O=C(COC(=O)c1ccc(Cl)cc1)NCC1CCCCC1`?
Exocytosis inh: -10; VLA-4 inh: 1; ABCB6 inh 2: 101; CaV13 ICDI inh: -5; VLA-4 allo CP: -5

What do the screens show for `CS(=O)c1nc(-c2ccc(Br)cc2)cc(-c2ccccc2)c1C#N` (stereo not given)?
Exocytosis inh: 53; VLA-4 inh: 59*; ABCB6 inh 2: 96; CaV13 ICDI inh: -8; VLA-4 allo CP: 41*

Results for O=C(Cn1c(=O)oc2ccccc21)NCCc1ccccc1 ?
Exocytosis inh: -7; VLA-4 inh: -1; ABCB6 inh 2: inconclusive; CaV13 ICDI inh: -18; VLA-4 allo CP: 8

Results for CC(=O)c1c(C)[nH]c(C(=O)COC(=O)c2c(C)noc2C)c1C ?
Exocytosis inh: 14; VLA-4 inh: 9; ABCB6 inh 2: 97; CaV13 ICDI inh: -5
